In the library only some 2.3% were active in any assay of this set; here they are far more common.
M1 ag: activates human CHRM1 receptor; P11229; CHO-K1 hM1, Fluo-8 calcium fluorescence, agonist mode; 0% DMSO, 100% acetylcholine EC100; activation, % at 3 µM; 0.33% of 360,000 active;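 active means activation above the run's mean compound activation plus 3 SD, cut at about 16% in these data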;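 further: peak over basal fluorescence ratio within a 140 s kinetic read after compound addition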
Target sequence (P11229 whole entry, looked up): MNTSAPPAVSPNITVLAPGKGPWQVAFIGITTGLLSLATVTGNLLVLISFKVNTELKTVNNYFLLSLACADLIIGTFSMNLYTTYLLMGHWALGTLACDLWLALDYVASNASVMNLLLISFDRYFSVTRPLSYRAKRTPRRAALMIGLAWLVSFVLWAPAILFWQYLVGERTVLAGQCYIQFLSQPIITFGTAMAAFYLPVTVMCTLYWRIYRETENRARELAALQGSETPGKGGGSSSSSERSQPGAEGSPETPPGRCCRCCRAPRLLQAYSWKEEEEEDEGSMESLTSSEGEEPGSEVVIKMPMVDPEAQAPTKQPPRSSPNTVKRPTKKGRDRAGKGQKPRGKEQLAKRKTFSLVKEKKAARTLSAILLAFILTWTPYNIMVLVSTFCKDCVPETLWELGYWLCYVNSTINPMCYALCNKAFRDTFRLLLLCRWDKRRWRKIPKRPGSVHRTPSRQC
M1 ag parental: nonselective activator or artifact in parental CHO-K1 cells | AID 602248 | 0.48% of 360,000 active | Fluo-8 calcium fluorescence; scaled to maximal ATP response, vehicle zero | activation, % at 3 µM; in the data active means activation above about 15%;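 further: untransfected CHO-K1 host cells lacking M1 receptor as counterscreen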
M1 PAM parental: counter-screen for M1 PAMs: effect in parental CHO-K1 cells; ATP EC20, Fluo-8 calcium fluorescence; 0% at ATP EC20, 100% at ATP max; activation, % at 3 µM; 0.02% of 360,000 active;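 active means activation above the run cutoff, the mean activation of all test compounds plus 3 SD, cut at about 40% in these data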;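 further: peak over basal fluorescence ratio in a 140 s read after ATP addition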
CHO-K1 Ca antag: nonselective inhibitor or artifact in parental CHO-K1 cells; ATP-induced calcium, Fluo-8 fluorescence; inhibition, % at 3 µM; 0.6% of 360,000 active;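 active means inhibition above a per-plate cutoff, the plate's mean sample inhibition plus 3 SD, cut at about 24% in these data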;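 further: 0% = DMSO plus EC80 ATP and 100% = DMSO alone without ATP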
M1 antag: blocks human M1 muscarinic receptor | CHO-K1 hM1, Fluo-8 calcium fluorescence, ACh EC80 antagonist | inhibition, % at 3 µM | 1.3% of 360,000 active;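 active means percent inhibition above its own plate's cutoff, namely the mean of that plate's compound wells plus 3 SD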;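 further: peak over basal fluorescence ratio during 140 s after agonist addition; 0% = ACh EC80 plus DMSO and 100% = DMSO alone without agonist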
M1 PAM: human CHRM1 positive allosteric modulation; CHO-K1 hM1, Fluo-8 calcium fluorescence, ACh EC20; 0% = ACh EC20, 100% = maximal ACh; 0.088% of 360,000 active; P11229; AID 588819; activation, % at 3 µM; in the data active means activation above about 19%, passing the limit was not always enough
* marks the source's active call; other numbers are inactive results; ! = not active in a repeat.

SMILES	M1 ag	M1 ag parental	M1 PAM parental	CHO-K1 Ca antag	M1 antag	M1 PAM
Cc1c(P(=S)(c2ccccc2)c2ccccc2)[n+]2ccccc2n1CCc1ccccc1	-10.2	0.6	11.1	-8.6	47.5*	-31.5
COc1cc(C(=O)NCC2(N(C)C)CCCCC2)ccc1OCc1ccccc1	-10.7	0.6	-6.8	-10.0	-8.7	2.7
Cc1ccc(OCC(=O)Nc2ccc3c(c2)OCO3)c([N+](=O)[O-])n1	-8.0	0.8	19.8	-0.6	-6.6	3.5
CC(C)N1CCCC(C)(C(=O)Nc2ccccc2)C1 (stereo not drawn)	-3.1	0.8	13.7	-9.9	3.8	1.9
COC(C(=O)Nc1ccnn1C1CCN(Cc2ccc(C)s2)CC1)c1ccccc1 (stereo not drawn)	-3.4	1.2	0.6	-3.1	-7.9	4.3
O=C(Cc1ccc(S(=O)(=O)N2CCOCC2)s1)N1CCN(S(=O)(=O)c2ccccc2[N+](=O)[O-])CC1	-4.1	3.2	-2.4	-6.6	31.6*	-14.5
Cc1cccc(NC(=O)CSc2nnnn2-c2ccc3c(c2)OCCO3)n1	-2.8	2.2	18.8	-9.2	-8.2	4.8
OCCCc1n[nH]c(=S)n1-c1ccccc1	-4.7	1.0	26.9	-13.0	-8.1	11.8
CCOC(=O)c1ccccc1Cc1nc2ccccc2c(=O)[nH]1	-8.2	-0.2	10.5	-2.3	98.0*	-26.0
CN(CC/C=C1/c2ccccc2CSc2ccccc21)CCCO	-9.3	2.2	16.3	-6.0	88.7*	-22.6
O=C(c1ccc(Cl)cc1)C1CCCN(Cc2cnn(-c3ccccc3)c2)C1 (stereo not drawn)	-6.5	4.0	17.9	-12.7	25.8	-20.0
COc1ccc(C(=O)NCCCn2cccn2)cc1OC1CCN(C(C)=O)CC1	-2.7	3.8	-2.8	5.0	-7.9	10.0
CC1Sc2ccc(S(=O)(=O)N3CCC(C(=O)NCC(C)c4ccccc4)CC3)cc2NC1=O (stereo not drawn)	1.4	15.5*	-13.4	5.5	46.5*	-16.8
c1ccc(CN2CCN(c3ncccn3)CC2)cc1	-5.9	-0.1	-15.6	1.9	13.2	-0.7
CCOC(=O)Nc1ccc2c(c1)N(C(=O)OCCN(C)C)c1ccccc1CC2	-12.4	0.9	13.8	4.5	31.1*!	-25.6
O=C(OCCN1C(=O)c2cccc3c(N4CCOCC4)ccc(c23)C1=O)c1ccccc1Cl	15.2	17.9*	-6.7	23.3	43.7*	-24.2
O=C(NCC1(N2CCCCC2)CCCCC1)c1ccc(NS(=O)(=O)c2ccccc2)cc1	-8.3	1.1	-4.2	27.6*	-12.6	5.4
CCCCCCCCc1nc(=S)[nH][nH]1	-3.9	0.0	-6.4	25.5*	-12.3	10.9
Cc1cc(N2O[C@H]3C=C[C@@H]2C3)no1	-1.8	0.6	9.7	-9.8	-3.0	2.1
COC(=O)[C@]1(CC(C)C)N[C@H](c2ccc(-c3ccc(C(C)=O)cc3)cc2)[C@@H]2C(=O)N(C)C(=O)[C@@H]21	-1.6	0.5	14.1	-9.6	-5.4	29.5*
COc1ccc(C(CCNCc2ccc(N(C)C)cc2)c2ccccc2)cc1 (stereo not drawn)	-6.6	22.5*	-9.0	3.0	14.3	-2.6
CCc1n[nH]c(=S)n1/N=C/c1c(O)ccc2ccccc12	3.7	0.4	7.3	-1.5	-27.7	21.9
CCN(CC(=O)Nc1c(F)cccc1F)C(=O)Cc1csc(-c2ccccc2)n1	3.1	2.4	7.6	1.5	-11.5	4.4
COc1ccc(N2CCN(CCNC(=O)Nc3ccc(C)c(Cl)c3)CC2)cc1	-0.7	18.4*	-8.4	-11.7	-14.4	11.1
O=C(N/N=C/c1ccccn1)c1ccc(Cl)c(Cl)c1	2.8	1.1	11.8	5.3	-9.6	10.7
SMILES	M1 ag	M1 ag parental	M1 PAM parental	CHO-K1 Ca antag	M1 antag	M1 PAM
CCOC(=O)CC1C(=O)NCCN1c1nc2ccc(C)cn2c(=O)c1/C=C1\SC(=S)N(CC(C)C)C1=O (stereo not drawn)	5.1	5.0	10.1	-7.3	1.9	-3.5
CCSc1ncc(Cl)c(C(=O)Nc2ccc(S(=O)(=O)Nc3onc(C)c3C)cc2)n1	3.7	-0.1	-8.7	5.7	-10.5	21.9*
Oc1ccc(Cl)cc1CNCc1ccc(F)cc1	18.4*	10.0	10.7	-13.6	-4.9	5.5
CCc1ccc(CNC(=O)CCCC(=O)n2nc(C)c3ccccc32)cc1	-3.1	-0.4	15.4	-18.4	-8.6	13.6
Cc1cc(C)cc(OCC(=O)OCC(=O)NCc2cccs2)c1	-4.3	0.1	-11.2	30.9*	10.2	3.6
OCC[C@@H]1C[C@H](O)[C@@H](O)[C@]2(CCc3ccccc3CO2)O1	-3.6	0.0	0.5	-1.9	-1.2	6.0
CCOP(=O)(Nc1ccc2oc(=O)c3ccccc3c2c1)OCC	-5.5	2.1	-17.5	-11.7	8.9	-3.4
CC(C)c1ccc(S(=O)(=O)N2CCN(C(=O)c3cc([N+](=O)[O-])ccc3N3CCOCC3)CC2)cc1	-4.3	0.2	7.7	-8.8	-21.9	7.6
CCN(CC)c1ccc(CNc2nnnn2C)cc1	-9.8	-0.2	6.0	-10.8	60.4*	-30.1
CCCCC1CC2=C(C(=O)OC(C)(C)O2)C(c2ccc(Cl)cc2)O1 (stereo not drawn)	-6.4	-0.4	3.9	-16.3	-4.3	-15.9
CSc1nc2c(cc1C#N)CCCCC2	-8.3	-0.3	-14.4	17.2	30.0*	-25.6
O=S(=O)(c1ccc2c(c1)C(O)c1ccccc1CC2)C(F)(F)F (stereo not drawn)	-7.3	4.5	-21.4	9.0	30.5*	-25.9
CC(C)CN(CCNC(=O)CC1Oc2ccccc2NC1=O)CC(C)C (stereo not drawn)	-13.0	1.2	31.6	-24.2	1.3	-8.0
COc1ccc(S(=O)(=O)N(C)C[C@@H]2OCc3cnnn3CCCC(=O)N([C@@H](C)CO)C[C@@H]2C)cc1	4.9	0.6	18.6	-6.0	-38.1	28.5*
Cc1ccc(CS(=O)(=O)c2cn(CC(=O)Nc3ccon3)c3ccccc23)cc1	-1.4	18.9*	-0.8	6.8	0.6	2.9
CC1=C(C(=O)N(C)C)CC(CC(=O)NCCc2ccccn2)C(=O)N1CCCN1CCCC1=O (stereo not drawn)	-2.7	0.4	4.7	-6.3	-15.7	3.4
CC(=O)Cn1c(N2CCC(Cc3ccccc3)CC2)nc2c1c(=O)[nH]c(=O)n2C	-1.0	-0.5	23.3	-17.1	-48.5	21.5*
CC12CCC3(CO)COC(c4ccccc4O1)C2C3 (stereo not drawn)	-2.3	0.7	9.8	-23.2	-8.7	7.3
CCCNC(=O)c1cc(C2CCCCN2C(=O)CCCc2ccccc2)on1 (stereo not drawn)	-6.4	0.5	-23.7	24.7*	10.1	-9.8

Screens from PubChem BioAssay.
